Shown are actives, neighbours in structure and some others; about 2.6% of the full set was active somewhere.
Cruzain Triton = blocks cruzain activity in presence of Triton detergent | P25779 | hit rate 0.43% among 200,000 | Potency, µM, inactives show max response, negative = inhibition, most hits filed as inhibitors | purified cruzain, Z-FR-AMC fluorescence, 0.01% Triton;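 further: plate controls were neutral wells for no effect and buffer without enzyme for full effect; nearly all actives have a fitted effect of over 40% in size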
Target sequence (P25779 123-467 limits assumed): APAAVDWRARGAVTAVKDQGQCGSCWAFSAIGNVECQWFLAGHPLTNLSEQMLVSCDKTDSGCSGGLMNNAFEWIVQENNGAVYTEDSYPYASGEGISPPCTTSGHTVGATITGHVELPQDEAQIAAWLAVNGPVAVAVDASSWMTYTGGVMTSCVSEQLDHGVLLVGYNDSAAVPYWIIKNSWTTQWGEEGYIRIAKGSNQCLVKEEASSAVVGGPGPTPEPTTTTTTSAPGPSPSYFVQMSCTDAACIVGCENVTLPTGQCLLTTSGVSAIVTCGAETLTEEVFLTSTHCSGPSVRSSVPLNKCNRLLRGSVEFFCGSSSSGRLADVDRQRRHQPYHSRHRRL
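15 min RT preincubation of 1.5 nM cruzain with compound, then 2 uM Z-FR-AMC added; kinetic AMC fluorescence, 60 s delta. Triton X-100 0.01%, pH 5.5.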
Cruzain inh noDet = blocks cruzain activity in detergent-free assay; P25779; purified cruzain, Z-FR-AMC fluorescence, no detergent; Potency, µM, for inactives: max response, negative = inhibition, actives largely listed as inhibitors; hit rate 2.3% among 200,000;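 further: plate controls were enzyme without inhibitor for no effect and buffer without enzyme for full effect; nearly all actives have a fitted effect of over 40% in size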
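Purified cruzain at 1.5 nM, pre-incubated 15 min with compound at room temperature in 100 mM sodium acetate pH 5.5, 5 mM DTT, 0.00005% Triton X-100. Reaction started with 2 uM Z-FR-AMC; AMC fluorescence increase over 60 s gives rate.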
* marks the source's active call; other numbers are inactive results; ? = inconclusive; ! = not active in a repeat. The call rests on the fitted dose curve; in most records, active means well fitted curve in the direction sought with a large enough effect; inconclusive means small, poorly fitted or top-dose-only effect, or another doubt; inactive means no such curve, though single readings can be large; an effect the other way counts as inactive or inconclusive. Potency means the concentration at half of the fitted maximal effect.

SMILES	Cruzain Triton	Cruzain inh noDet
Fc1ccc(COc2ccc(Cl)cc2/C=N/Nc2nc(N3CCCC3)nc(N3CCCC3)n2)cc1	-1.7%	5.01µM*
Cc1ccc(C)c(N2CCN(c3c(CN4CCCC4)c(=O)oc4ccccc34)CC2)c1	-1.8%	-2.2%
COc1ccc(NC(=O)CC2C(=O)N(c3cccc(OC)c3)C(=O)N2Cc2cccnc2)cc1 (stereo not given)	-1.6%	-1.0%
Cc1cc(NC(=O)c2ccc(Cl)c(Cl)c2)ccc1-c1cc2ccccc2oc1=O	1.9%	17.4%
CCS(=O)(=O)c1ncc(N(Cc2ccco2)Cc2sccc2C)c(C(=O)Nc2ccc(C)cc2C)n1	-3.0%	12.5%
COc1ccccc1CN1CCN(C2CCN(C(=O)NC(C)C)CC2)C(=O)C1=O	2.2%	-4.9%
O=C(Nc1cc(Cl)cc(Cl)c1)c1cc(S(=O)(=O)N2CCc3ccccc3C2)ccc1F	1.3%	15.8µM*
CCOC(=O)c1c(NC(=O)c2ccccc2Cl)sc2c1CCCC2	-1.3%	-14.2%
CCOc1ccc(C(c2c(O)cc(C)n(Cc3ccco3)c2=O)N2CCN(C)CC2)cc1 (stereo not given)	1.5%	?
Cc1cc(N)ccc1N1CCCC1	?	15.8µM*
CCOC(=O)c1ccc(NC(=O)CSc2nccn2-c2cc(C)cc(C)c2)cc1	-2.0%	4.7%
CCOC(=O)c1c(NC(=O)CN2C(=O)NC3(CCC(CC)CC3)C2=O)sc(C)c1-c1ccc(C)cc1 (stereo not given)	-2.1%	20µM*
Cc1cc(/C=N/NC(=O)Cn2c3ccccc3c(=O)c3ccccc32)c(C)n1-c1ccc(Cl)cc1	-4.1%	3.16µM*
O=[N+]([O-])c1cccc(/C=N/Nc2nc(N3CCOCC3)nc(N3CCOCC3)n2)c1	-3.2%	-3.3%
COc1ccc(Oc2ncc3nc(C)c(=O)n(Cc4cccc(OC)c4)c3n2)cc1	-4.8%	?
O=C(Nc1nc2ccccc2s1)c1ccc(Cl)s1	-0.1%	?
CC1CCN(c2cc(N3CCC(C)CC3)c([N+](=O)[O-])cc2/C=C(\C#N)c2nn(-c3ccccc3)c(N)c2C#N)CC1	-0.2%	2µM*
[O-][Br+2]([O-])O	22.4µM*!	-25.4%
CCCOc1ccc(-c2nnn(CC(=O)c3c[nH]c4ccccc34)n2)cc1	1.9%	7.94µM*
CCc1cccc(CC)c1NC(=O)c1ccc2c(c1)CCN2S(=O)(=O)c1ccccc1	-1.9%	-2.8%
O=C(Nc1nccs1)c1cn(-c2ccccc2)nc1-c1ccccc1	-1.1%	-7.0%
CC(C)Cc1ccc(C(C)C(=O)OCC(=O)c2c[nH]c3ccccc23)cc1 (stereo not given)	-9.2%	-3.5%
CC(C)CCNC(=O)CCCOc1ccccc1	3.7%	0.5%
Cc1ccc(-n2c(C)cc(/C=N/NC(=O)Cn3c4ccccc4c(=O)c4ccccc43)c2C)cc1	-2.0%	?
COc1ccc(-c2cn3cccnc3n2)cc1NC(=O)Nc1ccc(Cl)cc1	-5.3%	?
SMILES	Cruzain Triton	Cruzain inh noDet
C/C(N=NC(=[SH+])SCc1ccccc1)=C1\C=CC=CN1.[Cl][Cu]	5.0%	-8.2%
O=C(COC(=O)CNC(=O)c1ccccc1F)Nc1ccc2c(c1)OCCO2	8.91µM*	3.16µM*
COC(=O)Cn1c(=NC(=O)c2ccc([N+](=O)[O-])s2)sc2cc(Br)ccc21	-4.2%	10µM*
Cc1cccn2c(=O)c3cc(C#N)c(=O)n(-c4nnc(SCc5ccc(Cl)cc5)s4)c3nc12	-6.2%	20µM*
O=C(CNC(=O)c1ccccc1F)OC(C(=O)Nc1cc(C(F)(F)F)ccc1Cl)c1ccccc1 (stereo not given)	5.01µM*	7.94µM*
CCn1c2ccccc2c2cc(NC(=O)C3CCN(S(=O)(=O)c4cccs4)CC3)ccc21	1.8%	?
CCOc1ccc2c(c1)nc(SCC(=O)c1ccc(Br)s1)n2C	4.0%	25.1µM*
Cn1c(SCC(=O)Nc2cccc(Br)c2)nnc1-c1cc2ccccc2o1	0.7%	12.6µM*
CCc1cccc(C)c1NC(=O)COC(=O)c1c2c(nc3ccccc13)/C(=C\c1cccs1)CCC2	0.3%	7.94µM*
COc1ccc(Br)cc1CNC(=O)c1cc2ccccn2n1	-3.8%	-19.9%
Cc1ccc(NC(=O)CSc2nc3c(oc4ccccc43)c(=O)n2-c2ccc(F)cc2)c(C)c1	-1.7%	-27.6%
COC(=O)c1ccc(-c2nc3ccc(C)cc3o2)cc1	-2.4%	12.9%
Cc1ccc2nc(N3CCN(c4ccccc4F)CC3)c3nnnn3c2c1	-0.6%	-2.3%
COc1ccccc1C(=O)Nc1cc2cc(Br)ccc2oc1=O	-1.6%	15.8µM*
COCCNc1ncnc2c1cnn2-c1cc(Cl)ccc1C	-1.4%	-5.2%
c1cc(CSSCc2ccncc2)ccn1	2.82µM*	?
COc1cc(NC(=O)CSc2nc3ccccc3cc2Cc2ccccc2)cc(OC)c1	0.1%	31.6µM*
Cc1ccc(C)c(NC(=O)c2cc(S(=O)(=O)N3CCc4ccccc4C3)ccc2F)c1	1.7%	-3.0%
CCOC(=O)C1CCN(C(=O)c2ccc(OC)cc2OC)CC1	2.3%	-27.6%
CCOc1ccc(NC(=O)[C@@H](c2ccccc2)N2Cc3ccccc3C2=O)cc1	-3.8%	-2.3%
Cc1ccc(S(=O)(=O)N2CCCc3cc(NC(=O)c4ccc(C(C)(C)C)cc4)ccc32)cc1	4.3%	3.16µM*
CNc1oc(-c2ccccc2)nc1C#N	-9.1%	29.5%
COc1ccccc1-c1nnc(SCC(=O)c2ccc(F)cc2)n1-c1ccccc1	-4.7%	?
CCCCNc1cc(C)nc(NCc2ccccc2)n1	3.7%	4.5%
O=C(Nc1ccc(F)c(Cl)c1)C1CCCN1S(=O)(=O)c1ccc(F)cc1 (stereo not given)	-4.4%	-17.5%
SMILES	Cruzain Triton	Cruzain inh noDet
Cc1cnc(NC(=O)CSc2nc3ccccc3s2)s1	-5.1%	-9.6%
COc1ccccc1N1CCN(c2c(CN3CCCC3)c(=O)oc3ccccc23)CC1	-3.2%	-11.9%
Cc1cc(NS(=O)(=O)c2ccc(NC(=O)COc3c(C)ccc(C)c3C)cc2)nc(C)n1	-4.3%	?
COc1cc2nncc(SCc3ccc(Cl)c(Cl)c3)c2cc1OC	1.9%	-2.2%
O=C(NCCCc1ccccc1)c1nn(-c2ccccc2F)nc1CO	-1.1%	5.0%
O=C(CSc1nnc(C2CC2)n1Cc1ccccc1)c1cc2ccccc2o1	-3.9%	15.8µM*
O=C(CNC(=O)c1ccccc1F)OCc1cc(=O)n2nc(C3CCCCC3)sc2n1	-9.0%	-6.3%
COc1ccc(CCNC(=O)C2CCC(CNS(=O)(=O)c3ccc(C)cc3)CC2)cc1OC (stereo not given)	-1.8%	6.2%
Cc1cccc(S(=O)(=O)N2CN(Cc3ccco3)c3nc4ccccc4nc32)c1	-7.7%	25.1µM*
c1ccc(Nc2ccccc2)cc1	-1.5%	-0.3%
O=C(COc1ccc(Br)cc1Br)NC(=S)Nc1cccc(CO)c1	-9.3%	?
Fc1ccccc1COc1ccccc1/C=N/Nc1nc(N2CCCC2)nc(N2CCCC2)n1	-2.6%	?
Cc1onc(-c2ccccc2)c1C(=O)NC(=S)Nc1sc2c(c1C#N)CCCC2	-7.6%	12.6µM*
CC(/C=N/NC(=O)Cc1cccs1)=C\c1ccccc1	-5.1%	-8.8%
CCC(=O)NC(=S)Nc1ccc(NC(=O)c2ccc(C)c([N+](=O)[O-])c2)cc1	-2.5%	10µM*
O=C(CN1CCN(c2ccccc2)CC1)Nc1ccc2c(c1)CCC2	-0.6%	1.5%
Cc1ccc(-n2c(=O)c3c(cnn3C)n(Cc3ccc(Cl)cc3)c2=O)cc1	6.4%	19.1%
ClC1=C(Cl)C(Cl)(Cl)C(Cl)=C1Cl	-4.6%	-2.2%

Bioassay records from PubChem BioAssay.
